Inconclusive results are not listed. The source made the active and inactive calls.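 The calls were made as follows, unless noted: active = GFP response, as percent of the DMSO control, above the screen-wide mean plus 3 SD, about 139; inconclusive = no response measured because the compound's own fluorescence interfered; inactive = the rest.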
Tests used:
[1] = rapamycin-like changes in RPL19A-GFP expression – cell-based, S. cerevisiae, multiplex flow cytometry, primary screen (AID 1862; in the data active = percent of DMSO control GFP below about 86%;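 also: lower values mimic rapamycin by blocking the RPL19A rise seen in DMSO cells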); settings: S. cerevisiae RPL19A-GFP strain, flow cytometry fluorescence, 3 h; at 10 µM; stronger effect = lower value
[2] = TOR pathway GLN3 branch reporter MEP2-GFP changes – S. cerevisiae, multiplex flow cytometry, primary screen (AID 1867);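 also: median GFP channel fluorescence of barcode-gated MEP2-GFP cells measured by flow cytometry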; settings: S. cerevisiae MEP2-GFP strain, 3 h, at 10 µM, stronger effect = higher value, 100% means same as DMSO wells
[3] = TOR pathway RTG branch CIT2 reporter changes – S. cerevisiae, GFP fusion, multiplex flow cytometry, primary screen (AID 1870;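 active = percent response above a set limit, the screen-wide mean plus 3 SD, cut at about 130% in these data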;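 also: barcoded CIT2-GFP strain pooled with four other GFP strains with rapamycin as positive control; median GFP fluorescence per well over plate mean of DMSO wells so 100% = DMSO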); settings: S. cerevisiae CIT2-GFP expression, 3 h, at 10 µM, stronger effect = higher value
[4] = TOR pathway LAP4-GFP level changes – S. cerevisiae, multiplex flow cytometry, primary screen (AID 1873;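 active = GFP signal, as percent of the solvent control, above the screen mean plus 3 SD, about 149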); settings: S. cerevisiae LAP4-GFP expression, 3 h, at 10 µM, stronger effect = higher value
[5] = yeast AGP1-GFP level changes, GLN3 branch – cell-based, multiplex flow cytometry, S. cerevisiae, primary screen (AID 1887;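 active = GFP signal above the screen-wide mean plus 3 SD, that is over about 124.5% of the solvent control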;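 also: AGP1-GFP fusion strain of S. cerevisiae within a five-strain barcoded multiplex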); settings: 3 h, at 10 µM, stronger effect = higher value
[6] = reduced mouse 2C T cell binding to pMHC/ICAM-1 vesicles – MLPCN validation set, flow cytometry, LFA-1/ICAM-1 modulator project, pilot screen (AID 2523;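 active = response below a set limit, under 55% cells CD8-positive and vesicle-bound, and CD8 cells' 90th-percentile brightness under 279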;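 as to vesicle binding response: mean PE anti-B7-1 fluorescence of CD8+ cells relative to row control; 100% = QL9-loaded vesicles with DMSO vehicle in the same plate row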); settings: 2C mouse CD8+ T cells, at 7 µM, stronger effect = lower value; double positive events: measured here: CD8+/vesicle+ event percentage
[7] = target: Integrin beta-1 (Homo sapiens) + Integrin alpha-4 (Homo sapiens) (UniProt P13612+P05556); assay: alpha4beta1 integrin LIBS antibody binding reduction – U937 cells, HUTS-21 mAb, flow cytometry, validation set, VLA-4 allosteric modulator project, pilot screen (AID 2674;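 active = inhibition above 50%, about 3 SD of the validation set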;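 also: antibody binding induced by the VLA-4 ligand LDV present at three times its Kd; 0% = LDV ligand with antibody and no compound and 100% = antibody without LDV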); settings: HUTS-21 LIBS mAb binding, at 6.7 µM, stronger effect = higher value, binding induced by LDV ligand
[8] = calorie-restriction mimetic ROS inhibitors, yeast – validation compound set, pilot screen (AID 2706;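 active = superoxide response below 65% of plate, a cut near 3 SD across the whole screen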;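 also: yeast exposed to compound for one week at 30 degrees C before staining; 100% = mean of all compound wells on the same plate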); settings: S. cerevisiae aging, superoxide DHE fluorescence; at 10 µM; stronger effect = lower value
[9] = target: Beta-adrenergic receptor kinase 1 (Homo sapiens) (UniProt P25098); assay: GRK2 binders displacing RNA aptamer, biochemical, validation, human GRK2, bead flow cytometry (AID 488806;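 active = aptamer binding inhibition above 30%, about 3 SD of noise from non-fluorescent compounds; inactive = inhibition at or below 30%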); settings: bead-bound GRK2, FAM-aptamer displacement, at 10 µM, stronger effect = higher value
[10] = target: Beta-2 adrenergic receptor (Homo sapiens) (UniProt P07550); assay: agonist-induced loss of surface beta2AR – cell-based, FAP fluorogen, flow cytometry, validation set, pilot screen (AID 504459;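 active = percent response above 42, roughly 3 SD of non-fluorescent test compounds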;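 also: agonist-driven loss of surface beta2AR via internalization measured by FAP dye flow cytometry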); settings: Am2.2-beta2AR cells, at 10 µM, stronger effect = higher value
[11] = target: AP-2 complex subunit beta (Homo sapiens) (UniProt P63010); assay: beta-arrestin/AP2 interaction blockers – biochemical, validation set, GST-AP2 beads, flow cytometry, pilot screen (AID 504541;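 active = inhibition above 54%, about 3 SD of non-fluorescent compounds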;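 also: AP2 carries R879A mutation and is captured from E. coli lysate; bead-bound FITC arrestin peptide fluorescence measuring arrestin peptide binding to AP2; 0% = DMSO wells and 100% = excess unlabeled arrestin peptide control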); settings: FITC arrestin peptide, at 10 µM, stronger effect = higher value, AP2 beta2 appendage fragment, R879A mutant
[12] = cytosolic pH regulators acting via V-ATPase – S. cerevisiae, pHLuorin, HTS validation (AID 504600; in the data active = response above about 15%;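 also: plate controls were DMSO for no effect and reference compound for full effect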); settings: V-ATPase proton transport, at 10 µM, stronger effect = higher value
[13] = system: anti-desmoglein-3 scFv antibody binding to human DSG3; assay: blockers of pathogenic pemphigus antibody–desmoglein-3 binding – biochemical, validation compound set, bead-based, flow cytometry, pilot screen (AID 588368;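 active = binding below the plate cutoff, the plate median minus 3 SD, with a reading above zero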;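 also: signal is the median channel fluorescence of bead-bound GFP antibody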); settings: Protein G beads, DSG3-Fc, scFv-GFP binding, at 10 µM, stronger effect = lower value
[14] = Nile Red efflux blockade in pump-expressing yeast – validation compound set, multiplex, phenotypic, pilot screen (AID 588506;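 active = efflux inhibition above 0.42, the validation set average plus 4 SD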;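 also: Nile Red retained in cells so higher fluorescence means more efflux inhibition; 0 = negative control wells and 1 = enniatin B 25 µM full block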); settings: S. cerevisiae pump-expressing triplex, Nile Red efflux flow cytometry; at 10 µM; stronger effect = higher value; the pumps come from Candida albicans
[15] = target: ATP-binding cassette sub-family B member 6 (Homo sapiens) (UniProt Q9NP58); assay: blockers of ABCB6-driven porphyrin uptake – K562-ABCB6 cells, flow cytometry, validation set, pilot screen (AID 588550;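 active = inhibition above the screen-wide mean plus 3 SD, about 51%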;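 also: 0% = DMSO wells and 100% = benzethonium chloride 70 µM positive control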); settings: K562-ABCB6 porphyrin accumulation, 1 h, at 10 µM, stronger effect = higher value
[16] = AML differentiation inducers, ER-HoxA9 marrow cells – cell-based, GFP/MAC1 double positive, flow cytometry, validation set, primary screen (AID 588685;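 active = differentiation response of at least 50%, scaled between solvent and reference control, from cells with both markers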;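 also: compound exposure lasts four days before antibody staining and flow analysis; 0% = DMSO wells and 100% = 5 µM fulvestrant positive control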); settings: stronger effect = higher value, normalized: vehicle 0, fulvestrant 100

Beta-2 adrenergic receptor (Homo sapiens), sequence (P07550 whole entry, looked up): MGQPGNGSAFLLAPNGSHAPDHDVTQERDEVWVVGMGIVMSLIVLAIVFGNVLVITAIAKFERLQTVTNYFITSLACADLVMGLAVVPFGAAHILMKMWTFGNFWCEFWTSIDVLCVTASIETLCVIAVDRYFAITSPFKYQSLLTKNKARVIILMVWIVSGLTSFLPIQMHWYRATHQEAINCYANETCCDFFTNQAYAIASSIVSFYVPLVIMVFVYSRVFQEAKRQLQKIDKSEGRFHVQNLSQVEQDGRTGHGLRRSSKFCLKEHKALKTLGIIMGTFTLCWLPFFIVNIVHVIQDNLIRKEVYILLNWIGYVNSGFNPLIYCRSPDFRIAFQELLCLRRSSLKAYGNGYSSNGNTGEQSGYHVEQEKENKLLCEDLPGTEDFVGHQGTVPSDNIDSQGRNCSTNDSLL
Integrin beta-1 (Homo sapiens) + Integrin alpha-4 (Homo sapiens), sequence (P05556 whole entry, looked up): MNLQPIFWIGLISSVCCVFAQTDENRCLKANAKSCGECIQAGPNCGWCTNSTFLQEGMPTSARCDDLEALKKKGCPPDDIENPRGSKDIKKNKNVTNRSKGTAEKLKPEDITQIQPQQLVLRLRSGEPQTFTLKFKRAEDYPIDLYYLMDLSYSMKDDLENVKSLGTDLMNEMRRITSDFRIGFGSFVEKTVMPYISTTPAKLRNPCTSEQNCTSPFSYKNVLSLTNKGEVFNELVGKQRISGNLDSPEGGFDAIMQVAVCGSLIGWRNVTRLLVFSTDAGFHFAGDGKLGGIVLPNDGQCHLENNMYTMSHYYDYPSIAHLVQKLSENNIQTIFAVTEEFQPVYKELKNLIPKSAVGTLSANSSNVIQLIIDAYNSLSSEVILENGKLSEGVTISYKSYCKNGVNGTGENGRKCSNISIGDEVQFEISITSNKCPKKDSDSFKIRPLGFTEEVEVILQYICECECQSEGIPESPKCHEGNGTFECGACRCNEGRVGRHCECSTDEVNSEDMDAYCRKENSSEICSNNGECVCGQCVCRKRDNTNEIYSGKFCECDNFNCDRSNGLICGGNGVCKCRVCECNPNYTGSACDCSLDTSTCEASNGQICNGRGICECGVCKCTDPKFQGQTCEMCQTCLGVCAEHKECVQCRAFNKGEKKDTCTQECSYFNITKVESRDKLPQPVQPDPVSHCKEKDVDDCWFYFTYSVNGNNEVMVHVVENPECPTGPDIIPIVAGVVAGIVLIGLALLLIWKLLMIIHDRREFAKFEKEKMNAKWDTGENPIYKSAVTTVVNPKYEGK
Integrin beta-1 (Homo sapiens) + Integrin alpha-4 (Homo sapiens), sequence (P13612 whole entry, looked up): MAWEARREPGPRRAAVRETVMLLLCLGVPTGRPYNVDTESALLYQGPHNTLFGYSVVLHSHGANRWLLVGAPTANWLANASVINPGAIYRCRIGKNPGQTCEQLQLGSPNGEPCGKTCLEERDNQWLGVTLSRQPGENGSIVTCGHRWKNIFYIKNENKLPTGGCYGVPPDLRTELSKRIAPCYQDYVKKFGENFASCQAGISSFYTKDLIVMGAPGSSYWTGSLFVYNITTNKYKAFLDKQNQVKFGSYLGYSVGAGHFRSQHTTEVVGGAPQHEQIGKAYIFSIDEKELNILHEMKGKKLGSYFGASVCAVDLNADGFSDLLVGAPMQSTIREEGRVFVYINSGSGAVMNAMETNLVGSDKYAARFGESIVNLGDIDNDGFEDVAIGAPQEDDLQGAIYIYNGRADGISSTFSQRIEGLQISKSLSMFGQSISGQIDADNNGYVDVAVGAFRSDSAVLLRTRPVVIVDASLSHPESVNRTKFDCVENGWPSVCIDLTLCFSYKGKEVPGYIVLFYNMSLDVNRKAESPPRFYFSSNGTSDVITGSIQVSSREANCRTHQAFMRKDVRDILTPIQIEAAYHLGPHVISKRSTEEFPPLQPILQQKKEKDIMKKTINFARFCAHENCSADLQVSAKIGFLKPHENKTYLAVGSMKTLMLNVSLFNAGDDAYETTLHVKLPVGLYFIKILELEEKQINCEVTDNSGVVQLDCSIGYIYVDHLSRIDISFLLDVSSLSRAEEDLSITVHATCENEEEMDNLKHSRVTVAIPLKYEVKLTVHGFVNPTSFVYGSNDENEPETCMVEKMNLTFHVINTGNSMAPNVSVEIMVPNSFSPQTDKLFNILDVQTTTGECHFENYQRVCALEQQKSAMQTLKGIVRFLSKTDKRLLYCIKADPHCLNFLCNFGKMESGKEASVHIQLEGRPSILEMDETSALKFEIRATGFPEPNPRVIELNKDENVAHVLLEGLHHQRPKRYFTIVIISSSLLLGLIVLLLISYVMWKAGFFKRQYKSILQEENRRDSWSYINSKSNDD
AP-2 complex subunit beta (Homo sapiens), sequence (P63010 whole entry, looked up, the tested form may be a part, one chain of several): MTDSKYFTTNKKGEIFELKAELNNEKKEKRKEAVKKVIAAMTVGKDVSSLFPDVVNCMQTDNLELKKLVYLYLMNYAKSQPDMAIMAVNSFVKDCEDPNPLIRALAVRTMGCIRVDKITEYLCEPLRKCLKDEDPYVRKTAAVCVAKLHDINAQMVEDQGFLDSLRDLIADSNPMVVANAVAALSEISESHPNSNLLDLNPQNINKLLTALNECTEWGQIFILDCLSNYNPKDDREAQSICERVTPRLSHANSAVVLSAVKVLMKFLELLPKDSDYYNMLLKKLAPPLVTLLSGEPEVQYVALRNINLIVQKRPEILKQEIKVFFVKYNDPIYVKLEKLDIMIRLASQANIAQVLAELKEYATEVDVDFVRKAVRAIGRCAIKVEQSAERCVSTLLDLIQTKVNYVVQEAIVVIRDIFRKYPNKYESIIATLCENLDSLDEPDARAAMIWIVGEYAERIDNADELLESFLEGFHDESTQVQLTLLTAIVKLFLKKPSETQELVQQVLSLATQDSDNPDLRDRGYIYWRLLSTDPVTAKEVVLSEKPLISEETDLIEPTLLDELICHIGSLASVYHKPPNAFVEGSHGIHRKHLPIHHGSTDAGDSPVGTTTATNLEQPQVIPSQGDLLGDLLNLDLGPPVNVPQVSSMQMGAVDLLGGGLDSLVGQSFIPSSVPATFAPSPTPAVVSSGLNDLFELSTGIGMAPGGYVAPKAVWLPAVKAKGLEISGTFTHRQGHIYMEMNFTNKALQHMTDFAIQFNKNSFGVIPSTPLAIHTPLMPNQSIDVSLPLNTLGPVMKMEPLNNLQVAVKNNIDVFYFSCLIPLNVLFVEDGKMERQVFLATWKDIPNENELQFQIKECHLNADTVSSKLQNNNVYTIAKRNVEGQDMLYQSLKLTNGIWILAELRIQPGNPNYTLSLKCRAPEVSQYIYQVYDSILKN
ATP-binding cassette sub-family B member 6 (Homo sapiens), sequence (Q9NP58 whole entry, looked up): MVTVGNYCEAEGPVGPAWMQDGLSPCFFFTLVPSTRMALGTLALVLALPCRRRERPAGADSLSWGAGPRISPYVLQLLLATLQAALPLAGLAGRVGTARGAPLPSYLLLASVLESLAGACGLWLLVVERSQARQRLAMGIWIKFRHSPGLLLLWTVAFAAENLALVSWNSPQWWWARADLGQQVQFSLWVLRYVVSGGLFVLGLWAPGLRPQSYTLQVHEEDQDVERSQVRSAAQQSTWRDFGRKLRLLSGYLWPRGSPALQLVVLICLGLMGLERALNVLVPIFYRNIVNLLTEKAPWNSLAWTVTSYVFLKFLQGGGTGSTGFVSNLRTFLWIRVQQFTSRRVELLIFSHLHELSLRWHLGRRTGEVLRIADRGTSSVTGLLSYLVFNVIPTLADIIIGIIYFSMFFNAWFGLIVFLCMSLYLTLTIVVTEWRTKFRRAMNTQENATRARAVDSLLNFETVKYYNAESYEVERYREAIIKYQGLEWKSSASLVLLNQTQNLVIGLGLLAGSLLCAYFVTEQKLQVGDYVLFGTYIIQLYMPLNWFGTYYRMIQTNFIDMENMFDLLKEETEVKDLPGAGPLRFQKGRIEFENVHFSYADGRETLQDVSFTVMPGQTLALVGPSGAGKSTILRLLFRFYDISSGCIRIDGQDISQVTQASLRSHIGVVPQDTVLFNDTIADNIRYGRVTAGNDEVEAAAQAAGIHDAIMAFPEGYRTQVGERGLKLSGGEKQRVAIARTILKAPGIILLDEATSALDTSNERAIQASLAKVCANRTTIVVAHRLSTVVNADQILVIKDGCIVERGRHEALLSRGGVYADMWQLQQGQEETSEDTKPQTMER
Beta-adrenergic receptor kinase 1 (Homo sapiens), sequence (P25098 whole entry, looked up): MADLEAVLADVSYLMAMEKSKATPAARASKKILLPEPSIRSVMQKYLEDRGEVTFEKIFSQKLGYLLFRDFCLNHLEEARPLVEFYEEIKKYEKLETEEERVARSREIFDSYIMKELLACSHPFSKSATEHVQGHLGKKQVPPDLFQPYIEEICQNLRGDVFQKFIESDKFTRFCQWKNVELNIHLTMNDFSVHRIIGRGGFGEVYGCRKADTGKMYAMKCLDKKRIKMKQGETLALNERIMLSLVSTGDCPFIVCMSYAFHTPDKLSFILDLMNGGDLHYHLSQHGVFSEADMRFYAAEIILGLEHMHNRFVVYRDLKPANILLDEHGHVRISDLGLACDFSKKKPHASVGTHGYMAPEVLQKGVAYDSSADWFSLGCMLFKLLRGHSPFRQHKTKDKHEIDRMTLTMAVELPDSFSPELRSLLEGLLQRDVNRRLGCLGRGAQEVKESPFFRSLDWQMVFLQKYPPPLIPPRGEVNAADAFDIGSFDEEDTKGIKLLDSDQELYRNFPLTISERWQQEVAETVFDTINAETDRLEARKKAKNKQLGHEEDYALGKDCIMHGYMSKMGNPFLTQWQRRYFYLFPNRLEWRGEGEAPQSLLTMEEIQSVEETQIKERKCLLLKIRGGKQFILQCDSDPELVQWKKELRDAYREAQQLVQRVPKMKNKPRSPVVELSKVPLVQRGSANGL

Row | Compound | percent of DMSO control GFP [1] | GFP response vs DMSO [2] | percent response of DMSO control [3] | GFP response vs DMSO [4] | GFP response, % of DMSO [5] | double positive events [6] | vesicle binding response [6] | inhibition [7] | superoxide response (% of plate) [8] | aptamer binding inhibition [9] | response [10] | inhibition [11] | response [12] | binding (% of control) [13] | efflux inhibition (fraction of control) [14] | inhibition [15] | differentiation response [16]
1 | O=C1C2CC=C(Cl)CC2C(=O)N1CCc1c[nH]c2ccccc12 (stereo not drawn) | 90.2% (inactive) | 108% (inactive) | 104% (inactive) | 80.9% (inactive) | 97.5% (inactive) | 55.5% | 129% (inactive) | 16.2% (inactive) | 114% (inactive) | 8% (inactive) | -5.28% (inactive) | 0.6% (inactive) | -1.1% (inactive) | 103% (inactive) | 0.09 (inactive) | 12% (inactive) | -12.3% (inactive)
2 | CC1(C)C(=O)OC(/C=C\c2ccccc2)C(C)(C)C1=O (stereo not drawn) | 98.4% (inactive) | 101% (inactive) | 95.7% (inactive) | 112% (inactive) | 107% (inactive) | 64.8% | 160% (inactive) | 1.44% (inactive) | 80.2% (inactive) | 6% (inactive) | -19.9% (inactive) | 6.83% (inactive) | -6.88% (inactive) | 97.3% (inactive) | -0.09 (inactive) | 3% (inactive) | 4.86% (inactive)
3 | CS(=O)c1ccccc1O (stereo not drawn) | 103% (inactive) | 98.8% (inactive) | 92.8% (inactive) | 93% (inactive) | 99.2% (inactive) | 67.1% | 144% (inactive) | 8.28% (inactive) | 47.1% (active) | 0% (inactive) | 33.6% (inactive) | 38.1% (inactive) | 0.1% (inactive) | 101% (inactive) | -0.15 (inactive) | 11% (inactive) | 3.45% (inactive)
4 | Cc1[nH]nc(-c2ccc(O)cc2O)c1Oc1ccccc1 | 106% (inactive) | 100% (inactive) | 114% (inactive) | 93.3% (inactive) | 103% (inactive) | 61.9% | 53.1% (inactive) | 4.73% (inactive) | 95.8% (inactive) | 1% (inactive) | -4.61% (inactive) | -10.9% (inactive) | -4.45% (inactive) | 96.3% (inactive) | -0.32 (inactive) | 3% (inactive) | 8.06% (inactive)
5 | Cc1cc(OC(=O)CNC(=O)OC(C)(C)C)c2c(C)cc(=O)oc2c1 | 101% (inactive) | 105% (inactive) | 97.7% (inactive) | 108% (inactive) | 111% (inactive) | 62.2% | 460% (inactive) | 10.8% (inactive) | 107% (inactive) | 3% (inactive) | -17.2% (inactive) | 6.94% (inactive) | -0.27% (inactive) | 93.1% (inactive) | 0 (inactive) | 2% (inactive) | 3.88% (inactive)
6 | CC1=C(/C=C/C(C)=C/C=C/C(C)=C/C(=O)O)C(C)(C)CCC1 | 106% (inactive) | 106% (inactive) | 103% (inactive) | 125% (inactive) | 121% (inactive) | 62.6% | 194% (inactive) | -2.82% (inactive) | 93.6% (inactive) | 1% (inactive) | -11.2% (inactive) | -5.9% (inactive) | -0.05% (inactive) | 101% (inactive) | 0.04 (inactive) | -2% (inactive) | -6.96% (inactive)
7 | COc1ccc(O)c(C2=Nc3ccccc3N=C(c3ccccc3)C2)c1 | 94.6% (inactive) | 126% (inactive) | 116% (inactive) | 71.5% (inactive) | 85.2% (inactive) | 58.3% | 139% (inactive) | -10% (inactive) | 96.7% (inactive) | 4% (inactive) | -11.7% (inactive) | 13% (inactive) | -3.39% (inactive) | 96.9% (inactive) | 0.34 (inactive) | 12% (inactive) | 2.46% (inactive)
8 | CSCC[C@H](NC(=O)Nc1ccc(C)cc1C)C(=O)O | 99.3% (inactive) | 103% (inactive) | 99.6% (inactive) | 95.7% (inactive) | 96.5% (inactive) | 56.7% | 178% (inactive) | 3.67% (inactive) | 101% (inactive) | 6% (inactive) | 3.91% (inactive) | 6.83% (inactive) | -0.26% (inactive) | 94.5% (inactive) | -0.17 (inactive) | 7% (inactive) | -7.2% (inactive)
9 | O=C(CN1C(=O)C2CCc3[nH]c4ccccc4c3C2C1=O)N1CCCC1 (stereo not drawn) | 89.1% (inactive) | 121% (inactive) | 106% (inactive) | 78.1% (inactive) | 87.3% (inactive) | 48% | 72.2% (active) | 22.9% (inactive) | 95.1% (inactive) | 3% (inactive) | -15.3% (inactive) | -3.8% (inactive) | -4.07% (inactive) | 103% (inactive) | 0.09 (inactive) | 9% (inactive) | 4.91% (inactive)
